Reference: PubChem BioAssay (EPA / NIEHS)
Inconclusive results are not listed. Some compounds were tested as several samples or in several runs, with calls that do not always agree. Activity calls are given as the source filed them. Rule for the calls: active = hit-call score of the fitted dose curve at least 0.9, where 1 is the maximum; inconclusive = response in the unintended direction; inactive = score below 0.9.

Molecular target: rat Peripheral-type Benzodiazepine Receptor (PBR), Tspo (gene 24230) (UniProt P16257)
Sequence (P16257 whole entry, looked up): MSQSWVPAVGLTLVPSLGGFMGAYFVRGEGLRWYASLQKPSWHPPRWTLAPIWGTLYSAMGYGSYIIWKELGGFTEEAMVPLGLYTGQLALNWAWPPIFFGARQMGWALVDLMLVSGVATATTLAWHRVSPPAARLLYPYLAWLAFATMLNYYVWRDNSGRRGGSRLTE
Experiment: NVS_MP_rPBR: NovaScreen (NVS) Membrane Protein Assay for rat Peripheral-type Benzodiazepine Receptor (PBR) (AID 2283335)
How it was run: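 Radioligand displacement, rat kidney membrane prep, 1 h exposure, filter-based scintillation read; DMSO baseline, loss-of-signal scored. Primary screen at 25 uM in duplicate, actives followed up in concentration series.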

Q: Which outcome does the source give for CCCCCCCC(OC)OC here?
A: inactive

Q: With c1cnc2c(c1)ccc1cccnc12 as the molecule, how does the outcome read?
A: inactive

Q: With CCCCCCCCCCCC as the molecule, how does the AC50 read?
A: 5.18 µM (active)

Q: With COc1cc(OC)nc(NC(=O)NS(=O)(=O)Nc2ccccc2C(=O)N(C)C)n1 as the molecule, how does the outcome read?
A: inactive

Molecular target: bovine Estrogen Receptor (ER), ESR1 (gene 407238) (UniProt P49884)
Sequence (P49884 whole entry, looked up): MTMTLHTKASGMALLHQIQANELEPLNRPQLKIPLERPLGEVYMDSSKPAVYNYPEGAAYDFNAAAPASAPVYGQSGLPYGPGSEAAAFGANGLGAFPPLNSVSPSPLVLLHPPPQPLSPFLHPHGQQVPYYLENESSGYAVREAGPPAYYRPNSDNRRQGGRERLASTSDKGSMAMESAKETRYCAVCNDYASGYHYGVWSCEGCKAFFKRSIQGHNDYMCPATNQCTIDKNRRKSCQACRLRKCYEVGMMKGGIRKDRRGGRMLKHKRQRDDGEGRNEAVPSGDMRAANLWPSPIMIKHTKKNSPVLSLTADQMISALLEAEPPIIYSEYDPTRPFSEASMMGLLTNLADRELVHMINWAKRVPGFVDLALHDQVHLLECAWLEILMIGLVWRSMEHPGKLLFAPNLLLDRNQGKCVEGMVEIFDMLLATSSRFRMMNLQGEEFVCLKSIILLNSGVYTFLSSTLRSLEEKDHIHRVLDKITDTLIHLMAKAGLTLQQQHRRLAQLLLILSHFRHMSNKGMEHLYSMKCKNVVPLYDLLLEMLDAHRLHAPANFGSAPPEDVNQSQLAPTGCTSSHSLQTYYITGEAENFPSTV
Experiment: NVS_NR_bER: NovaScreen (NVS) Nuclear Receptor Binding Assay for bovine Estrogen Receptor (ER) (AID 2283345);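 note: actives lower the bound radioligand count which means they displace the ER ligand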
How it was run: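 Displacement of a radioligand from estrogen receptor in bovine uterine membrane preparations; scintillation signal taken at 18 hours, DMSO as baseline. Single-concentration duplicates (25 uM) preceded concentration-response follow-up of actives.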

Q: Which outcome does the source give for O=C(c1cc(O)c(O)c(O)c1)c1ccc(O)c(O)c1O here?
A: inactive

Q: O=C(Nc1cccc([N+](=O)[O-])c1)c1cc2ccccc2cc1O was tested. Which outcome did it give?
A: inactive

Q: Which outcome does the source give for O=C1Cc2ccccc2N1c1c(Cl)cccc1Cl here?
A: inactive

Q: C[C@]12CC[C@@H]3c4ccc(O)cc4CC[C@H]3[C@@H]1CC[C@@H]2OC(=O)CCC1CCCC1 was tested. Which AC50 did it give?
A: 0.0684 µM (active)

Q: Oc1c(Cl)cc(Cl)cc1Sc1cc(Cl)cc(Cl)c1O was tested. Which outcome did it give?
A: inactive

Q: How did the outcome turn out when Oc1ccc(Cc2ccccc2O)cc1 was run?
A: inactive

Q: NCc1cccc(CN)c1 was tested. Which outcome did it give?
A: inactive

Q: Which outcome does the source give for CCOC(=O)c1nc(C(Cl)(Cl)Cl)n(-c2ccc(Cl)cc2Cl)n1 here?
A: inactive

Q: C=CC(=O)OCC(CO)(COCC(COC(=O)C=C)(COC(=O)C=C)COC(=O)C=C)COC(=O)C=C was tested. Which outcome did it give?
A: inactive

Q: For COC1=CC(=O)C[C@@H](C)[C@]12Oc1c(Cl)c(OC)cc(OC)c1C2=O, which outcome is on record?
A: inactive

Q: With COc1ccccc1NC(=O)c1cc2ccccc2cc1O as the molecule, how does the outcome read?
A: inactive

Q: For C=CC(C)(CCC=C(C)C)OC(C)=O (stereo unspecified), which AC50 is on record?
A: 17.1 µM (active)

Q: CC1=CC(=O)c2ccccc2C1=O was tested. Which outcome did it give?
A: inactive

Q: CCCCCCOC(=O)c1ccc(O)cc1 was tested. Which AC50 did it give?
A: 13 µM (active)

Q: How did the outcome turn out when CCCCCC(C)OC(=O)COc1ccc(Cl)c2cccnc12 (stereo unspecified) was run?
A: inactive

Q: c1ccc(CNc2ncnc3c2ncn3C2CCCCO2)cc1 (stereo unspecified) was tested. Which outcome did it give?
A: inactive

Q: How did the outcome turn out when CCCCCCCCCCCC[N+](C)(C)CCCCCCCCCCCC was run?
A: inactive

Q: C=C(c1ccc(C(=O)O)cc1)c1cc2c(cc1C)C(C)(C)CCC2(C)C was tested. Which outcome did it give?
A: inactive

Q: CCCCCCc1ccc(N)cc1 was tested. Which outcome did it give?
A: inactive

Q: With CCCCCCCCCCCCOC(=O)c1cc(O)c(O)c(O)c1 as the molecule, how does the outcome read?
A: inactive

Q: For Nc1cc(Cl)c(-c2cc(Cl)c(N)cc2Cl)cc1Cl, which outcome is on record?
A: inactive

Molecular target: chimpanzee Androgen Receptor (AR), AR (gene 747460) (UniProt O97775)
Sequence (O97775 whole entry, looked up): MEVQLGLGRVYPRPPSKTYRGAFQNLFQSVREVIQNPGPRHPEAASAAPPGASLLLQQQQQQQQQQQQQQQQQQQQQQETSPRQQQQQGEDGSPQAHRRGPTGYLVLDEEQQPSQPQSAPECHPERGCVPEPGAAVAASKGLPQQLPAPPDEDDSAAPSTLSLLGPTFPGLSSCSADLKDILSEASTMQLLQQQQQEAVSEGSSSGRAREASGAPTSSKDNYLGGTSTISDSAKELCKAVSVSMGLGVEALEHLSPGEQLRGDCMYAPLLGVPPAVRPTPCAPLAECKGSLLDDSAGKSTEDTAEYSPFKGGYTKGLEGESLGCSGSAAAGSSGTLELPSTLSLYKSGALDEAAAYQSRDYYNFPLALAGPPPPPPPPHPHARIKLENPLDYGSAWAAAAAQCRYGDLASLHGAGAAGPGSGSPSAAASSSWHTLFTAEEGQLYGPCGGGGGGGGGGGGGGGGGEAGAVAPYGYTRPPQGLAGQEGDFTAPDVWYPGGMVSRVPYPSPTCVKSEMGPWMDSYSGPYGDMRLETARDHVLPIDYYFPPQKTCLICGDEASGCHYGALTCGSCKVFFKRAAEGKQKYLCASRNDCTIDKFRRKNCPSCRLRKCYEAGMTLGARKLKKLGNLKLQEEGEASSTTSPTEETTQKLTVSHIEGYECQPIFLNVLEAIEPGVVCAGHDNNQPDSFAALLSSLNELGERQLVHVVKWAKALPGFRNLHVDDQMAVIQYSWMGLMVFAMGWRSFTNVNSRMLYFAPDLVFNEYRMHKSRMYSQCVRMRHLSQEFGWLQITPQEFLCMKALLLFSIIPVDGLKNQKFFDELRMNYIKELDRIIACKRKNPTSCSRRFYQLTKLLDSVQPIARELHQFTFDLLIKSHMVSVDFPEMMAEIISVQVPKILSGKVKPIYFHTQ
Experiment: NVS_NR_cAR: NovaScreen (NVS) Nuclear Receptor Binding Assay for chimpanzee Androgen Receptor (AR) (AID 2283346);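 note: radioligand displacement from AR measured by scintillation counting in a cell-free assay; a loss of bound radioligand signal versus DMSO counts as binding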
How it was run: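 Radioligand binding to chimpanzee AR expressed in Sf9/Sf21 cells, cell-free, measured 72 h after dosing by lysate-based scintillation counting. Loss of signal vs DMSO; initial duplicate screen at 25 uM, actives retested in concentration series.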

Q: For CCC1CO1 (stereo unspecified), which AC50 is on record?
A: 5 µM (active)

Q: How did the outcome turn out when CC(C)(c1ccc(Oc2ccc(N)cc2)cc1)c1ccc(Oc2ccc(N)cc2)cc1 was run?
A: inactive

Q: For C[C@]12CC[C@@H]3c4ccc(O)cc4CC[C@H]3[C@@H]1C[C@@H](O)[C@@H]2O, which outcome is on record?
A: inactive

Q: For CC(C)[C@@H]1CC[C@@H](C)C[C@H]1O, which AC50 is on record?
A: 0.376 µM (active)

Q: O=C1OC2(c3ccccc31)c1cc(I)c(O)c(I)c1Oc1c2cc(I)c(O)c1I was tested. Which AC50 did it give?
A: 21.6 µM (active)

Q: And the outcome?
A: inactive
